PubChem BioAssay AID662 (National Center for Advancing Translational Sciences (NCATS), 2007)
About 1,800 (2.5%) of roughly 71,000 compounds were called active. Roughly 26% stayed inconclusive and do not appear here. Many of the other results were omitted from the sample, so actives are more common in it than they were. Unmarked numbers belong to inactive results. Calls follow the shape of the dose curve; as a rule, active = well fitted activation curve with a large enough effect in the signal ratio, with a control signal flat (not every such curve was filed as active); inconclusive = small, poorly fitted or top-dose-only effect, or effect the other way, or a change in a side signal; inactive = flat fitted curve, though single readings scatter; the % refers to the signal ratio.

test: Cell signaling CRE-BLA (Fsk stim); conditions: CHO CRE-bla reporter (cAMP response element driving beta-lactamase), forskolin EC10, beta-lactamase ratio; series mostly up to 38.2 µM; activity change, negative = inhibition: at the top concentration; as to activity change, negative = inhibition: % of control where 0% means no effect
How it was run: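 AC50 values, positive or negative, reflect shifts in EC10 NKH 477-induced CRE-bla reporter activity in CHO cells. Incubation lasted 3 h at 37 °C before CCF4 substrate (2 h, room temperature) and ratiometric 460/530 nm reading.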
Potency is read from the fitted curve at half-maximal effect.

SMILES	activity change, negative = inhibition	Potency
COc1ccc(S(=O)(=O)N2CCC(C(=O)N3CCOCC3)CC2)cc1OC	0.418%	
Cc1ccc(N2C(=O)CC(NCc3ccc4c(c3)OCO4)C2=O)cc1Cl (stereo not drawn)	-2.37%	
COc1ccc(OCc2ccc(-c3nc4ccccc4c(=O)n3N)o2)cc1	13.7%	
CCOc1ccccc1/C=c1\sc2nc(-c3ccco3)nn2c1=O	-11.2%	
COC(CCN(C)C)(c1ccccc1)c1ccccc1	-22.8% [at 7.6 µM]	
COC(=O)c1ccc(Oc2nc(Nc3ccc(F)cc3)nc(N3CCCC3)n2)cc1		3.16 µM (active)
CCOC(=O)C1CCN(c2ncnc3c2oc2ccc(Br)cc23)CC1		2.51 µM (active)
Oc1ccc2nc(Cc3ccccc3)[nH]c2c1	-6.98%	
COc1ccc(CNc2ncncc2-c2ccccc2C)c(OC)c1	4.23%	
COC(=O)c1ccc(C(NC(=O)OCc2ccccc2)/C(C)=C/[C@@H](C)C(=O)NCc2cc(C)on2)cc1 (stereo partly drawn)	-12.4%	
CCOc1cccc(-n2nnnc2-c2ccc(OC)cc2)c1		12.6 µM (active)
Cc1cccc(NC(=O)COc2ccc(Br)cc2C)n1	7.56%	
Cc1ccnc(SCCn2c(N(C)Cc3ccccc3)nc3c2c(=O)n(C)c(=O)n3C)n1	-5.53%	
CC(Cc1ccccc1)C(=O)N(C)Cc1ccccc1 (stereo not drawn)	-6.74%	
Nc1nnc(C2CCCC2)s1	3.27%	
CC(=O)Nc1ccc(-c2nn3c(C)nnc3s2)cc1C	16.3%	
COc1ccc(-n2nnc3c(=O)n(CC(=O)OCc4ccccc4)cnc32)cc1	6.57%	
O=C(Nc1ccccc1)N[C@H]1C[C@H](C(=O)O)Nc2cc(Cl)cc(Cl)c21	-9.62%	
CCCc1nc2ccccc2c(C(=O)OCc2nnc(-c3cc(OC)c(OC)c(OC)c3)o2)c1CC		0.501 µM (active)
O=C(Nc1ncccn1)c1cccs1	-3.62%	
COC(=O)c1ccc(OC(=O)c2nn(C)cc2Cl)c(OC)c1	-4.06%	
CC(C)(C)c1nc(NCC2CCCO2)c2nnn(Cc3ccccc3)c2n1 (stereo not drawn)	7.95%	
CCCCC/C=C/C=C/C=O	-1.75%	
Cc1ccc2c(NC(=O)C3CC3)cccc2n1	-5.14%	
Cc1nn(-c2ccccc2)c2sc(C(=O)N(Cc3ccco3)C(C)C(=O)NC(C)(C)C)cc12 (stereo not drawn)		1.58 µM (active)
O=C1c2cccnc2C(=O)N1Cc1cccs1	-18.3%	
CCN(CC)CCCCn1c(-c2ccccc2)nc2c(N3CCOCC3)nc(C)nc21	2.26%	

SMILES	activity change, negative = inhibition	Potency
COc1cccc(Cn2c(=O)c(-c3ccccc3)nc3cnc(OC)nc32)c1		10 µM (active)
Cc1c(NC(=O)Nc2ccccc2Cl)sc(=S)n1C	9.49%	
COc1ccc(N2CCN(C(=O)CSc3nc4cc(OC)c(OC)cc4cc3C#N)CC2)cc1		10 µM (active)
CCOC(=O)c1cc2ccccc2nc1C	11.4%	
O=C(CC1(O)C(=O)N(CN2CCOCC2)c2ccccc21)c1ccccc1 (stereo not drawn)	1.72%	
CCc1c(C)nc2cc(-c3cccs3)[nH]n2c1=O	8.85%	
CSc1nnc2c(n1)OC(c1cn(C)c3ccccc13)N(C(C)=O)c1ccccc1-2 (stereo not drawn)	2.27% [at 7.6 µM]	
CC(=O)N1CCN(c2cccc(C)c2C)CC1	1.32% [at 7.6 µM]	
CCOc1ccc(C(=O)Nc2cc(OC)ccc2OC)cc1	8.36%	
Cc1nc2cnc(N3CCN(C)CC3)nc2n(C[C@H]2CCCO2)c1=O	5.46%	
Cc1c2c(nc3ccccc13)-c1cccc(=O)n1C2		1.58 µM (active)
COCCn1c(C)cc(C(=O)CSc2ncnc3sc4c(c23)CCC4)c1C	8.37%	
Cn1c(=O)[nH]c(=O)c2c1nc(Br)n2CCCCSc1nc2ccccc2o1		2.51 µM (active)
Cc1cccc(C(=O)O)c1[N+](=O)[O-]	-4.85%	
C=CC(=C)CCC=C(C)C	1.32%	
C=CCOC(=O)COCCC(C)C	-7.88%	
CN1CCN(c2cc(=O)n(-c3ccc(Cl)cc3)c(=O)[nH]2)CC1	-6.94%	
COc1ccc(N2CCN(C(=O)CSc3ncnc4c3cnn4-c3ccc(OC)cc3)CC2)cc1	-2.74%	
CCOC(=O)Nc1ccccc1N1C(=O)c2ccccc2C1=O	4.56%	
COC(=O)[C@@]1(Cc2ccc(F)cc2)[C@H]2c3cc(C(=O)N4CCCC4)n(C[C@H](O)CO)c3C[C@H]2CN1C(=O)c1ccccc1	-11.3%	
C/C=C1\C(=O)C[C@@H]2[C@@H]3CCC4=CC(=O)CC[C@@]4(C)[C@H]3CC[C@@]12C	11.9%	
O=C(C1CCN(CC2CCCCC2)CC1)N1CCCC1	-0.979%	
O=C(CCN1C(=O)c2ccccc2C1=O)Nc1ccncc1	9.45%	
CCOC(=O)/C=c1\s/c(=C\c2ccccc2OC)c(=O)n1CC(=O)N1CCOCC1		2.51 µM (active)
COC(=O)C1C(=O)CC(C)(O)C(C(=O)OC)C1c1ccc2c(c1)OCO2 (stereo not drawn)	-1.98%	
Cc1occc1C(=O)N1CCCc2ccccc21	0.434%	
